# Experimental data reported in ChEMBL document CHEMBL3988442, “University of Dundee, Small-Polar-MMV Screening Library” (2021).
# Screen size: about 48,000 compounds; about 13,000 (27%) showed an effect of 50% or more. The list shows a part of the results.
# Test system: Wolbachia pipientis
# Experiment: Anti-Wolbachia Cell-Based Screen
# Assay type: functional
# Set-up: scale not given: in the data most compounds retested in dose-response had high values
# Conditions: 5 µM
row,SMILES,Percent Effect [%]
1,Cc1nc(CN2C(=O)C[C@@H]3[C@@H]2CCN3C(=O)C2CCOCC2)cs1,6.269
2,O=C(C[C@@H]1COC[C@H]2CN(C(=O)c3cccnc3)C[C@@H]12)N1CCOCC1.O=C(O)C(F)(F)F,132.5
3,O=C(CC1CC1)N1CCC2(CCCN(c3ncccn3)C2)CC1,-10.65
4,Cc1ccc(NCCCNC(=O)NCC2CCS(=O)(=O)C2)nc1 (stereo not drawn),4.563
5,Cc1cnc(CN2CCC(N(C)Cc3noc(C4CC4)n3)C2)o1 (stereo not drawn),113
6,CC(NC(=O)NCCCN(C)S(C)(=O)=O)c1ccncc1 (stereo not drawn),10.56
7,Cc1nn(CC(C)C)c(N(C)C)c1CNCCCNS(C)(=O)=O,11.35
8,CCNc1cc2c(nn1)CCN(C(=O)C1Cc3ccccc3O1)C2 (stereo not drawn),-6.016
9,CO[C@H]1CNC[C@@H]1NC(=O)c1cc(C)nc2ccc(C)cc12,-4.766
10,Cc1cc2cc(C(=O)N[C@@H]3CC[C@@H](N4CCNC(=O)C4)[C@@H]3O)ccc2o1,121.8
11,CC(=O)c1cccc(NC(=O)CN2CCCCC2C2OCCO2)c1 (stereo not drawn),12.92
12,O=C(O)C(F)(F)F.O=C(c1ccc2ccc(N3CCN(CC4CC4)CC3)n2c1)N1CCCO1,-6.167
13,O=C(NCCOc1ccc2c(c1)OCO2)C1CC(=O)N(C2CC2)C1 (stereo not drawn),106.6
14,CCCn1ccnc1CN1CCc2[nH]cnc2C1Cc1ccccc1 (stereo not drawn),-1.947
15,Cc1ccc(OCC(=O)N(C)Cc2ccc(F)cc2)cn1,-1.613
16,CCc1nnsc1C(=O)NCCn1nc2ccccn2c1=O,6.254
17,CN1CC2(CCN(C(=O)c3coc4c3C(=O)CCC4)C2)OC1=O (stereo not drawn),-2.236
18,Nc1cc(CCC2CN(Cc3ccc4cc[nH]c4c3)CCO2)ccn1 (stereo not drawn),120
19,O=S(=O)(CCNCc1cc(O)c2cc(F)ccc2n1)N1CCCC1,-19.62
20,CCCC(=O)N1CCC(C(=O)NCCN2CCC(C)CC2)CC1,2.916
21,O=C(c1csc(-c2ccccn2)n1)N1CCCC1Cn1cccn1 (stereo not drawn),108.1
22,O=C(Nc1ccnc(OC2CCOC2)c1)c1ccccc1Cl (stereo not drawn),70.82
23,N#Cc1cccc(Cl)c1NCCc1n[nH]c(=O)[nH]1,-15.54
24,CCS(=O)(=O)NCCN1CCc2ccc(F)cc2C1C (stereo not drawn),-17.56
25,CCC(CO)N(Cc1cccs1)C(=O)Cc1ccc(O)cc1 (stereo not drawn),12.13

row,SMILES,Percent Effect [%]
1,COc1ccc(C(=O)N2CC(=O)N(Cc3cccs3)CC(O)C2)cc1 (stereo not drawn),106.6
2,CCOc1cc(CNC(C)c2ccc(F)cc2)ccn1 (stereo not drawn),-5.561
3,CS(=O)(=O)N1CCO[C@@H]2CCN(Cc3ccncc3)CC[C@H]21.O=C(O)C(F)(F)F.O=C(O)C(F)(F)F,114.1
4,c1cc(CN2CCC(c3ccnc4nccn34)C2)ccn1 (stereo not drawn),128.4
5,CCCc1noc(C(C)N2CC(n3cccn3)C2)n1 (stereo not drawn),2.136
6,Cc1cc(N2CCCC(OC(=O)CCN3CCCC3=O)C2)nc(C)n1 (stereo not drawn),-12.05
7,Cc1nc(-c2cnn(C)c2)sc1C(=O)NCc1cccc(CN(C)C)c1,4.14
8,Cc1cc(C(=O)N2CCc3ncc(CN4CCCCC4)n3CC2)no1,-1.928
9,CCN(CC(=O)NC(C)C)S(=O)(=O)N1CCCCCC1,9.147
10,CCNC(=O)N(C)C(c1cccc(F)c1)c1ccccn1 (stereo not drawn),4.567
11,CCCc1cc(=O)n(CC(=O)NC(C)C)c(-n2nc(C)cc2C)n1,152.6
12,Cc1cc(C)n(CC(C)NCCN2CCc3ccccc32)n1 (stereo not drawn),20.38
13,CC(NCCn1cccn1)c1cc(F)ccc1F (stereo not drawn),17.19
14,Cl.Cl.Cl.OC(CN1CCN(Cc2cccnc2)CC1)c1cccs1 (stereo not drawn),-1.04
15,COc1cc(F)c(C(C)NC(=O)c2cccnc2C)cc1OC (stereo not drawn),-13.32
16,CSc1ccccc1CN1C[C@@H]2CC[C@H](C1)N(CC1CC1)C2=O,-21.61
17,CC(=O)N1CC(=O)N(c2ccsc2)CC12CCN(Cc1ccoc1)C2 (stereo not drawn),104.4
18,c1ccc(-c2nnn3c2COC(CNCc2ccccn2)C3)cc1 (stereo not drawn),-8.365
19,CN(C)C[C@@H]1CN(C(=O)c2cc(F)ccc2F)C[C@@H]1CO,-6.942
20,CC(NC(=O)NCC1(c2ccc(Cl)cc2)CC1)c1nncn1C (stereo not drawn),123.5
21,CC(C)NC(=O)CCC(=O)N1CCC(c2noc3cc(F)ccc23)CC1,90.62
22,CC(C)=CCN(C)C1CCCN(Cc2noc(C)n2)C1 (stereo not drawn),0.8027
23,CCN(Cc1ccc(C#N)cc1F)C(=O)C(C)(C)C,4.691
24,CO[C@H]1CC[C@H]2[C@H]1OCCN2CCOCc1ccccc1.O=C(O)C(F)(F)F,-1.824
25,O=C(O)C(F)(F)F.O=S(=O)(c1ccc(F)cc1)N1CC[C@H]2[C@H]1CCN2c1ncccn1,5.126

row,SMILES,Percent Effect [%]
1,CN(C(=O)c1ccncc1F)c1ccccc1S(C)(=O)=O,0.2118
2,Cc1ccc(N2CCc3ncnc(N(C)C)c3CC2)nn1,103.7
3,Cc1ccc(Oc2ncccc2CNC(=O)NC2CCCCC2)cn1,-14.6
4,COCCCC1(C(=O)O)CCCN(Cc2ccccc2C)C1 (stereo not drawn),-5.241
5,COc1ccc(-n2nc(C)c(C(C)=O)c2C)cc1CO,-7.291
6,Cc1c(C(=O)N(C)C)cccc1N(C)S(C)(=O)=O,107
7,COc1cccc(CN2CCCCCC2c2cccs2)c1O (stereo not drawn),-12.69
8,CCc1ocnc1C(=O)N1CCC(n2cc(-c3ccsc3)nn2)CC1,-3.384
9,Cc1cc(CN(C)Cc2csc(-c3ccc(C(C)C)cc3)n2)no1,-4.334
10,O=C(O)C(F)(F)F.O=C(O)C(F)(F)F.c1cnc(N2CCOC3(CCCN(c4cnccn4)C3)C2)nc1 (stereo not drawn),-4.65
11,c1ccc(-c2nc(CCNc3nnc(C4CCC4)o3)no2)cc1,-25.81
12,COc1ccccc1OC1CN(C(=O)C(c2ccc(F)cc2)N(C)C)C1 (stereo not drawn),-23.44
13,COCCN1CCN(CC(O)c2cc(OC)ccc2OC)CC1 (stereo not drawn),7.391
14,Cc1nn(C)c(Cl)c1C1CCCN1C(=O)c1cccn1C (stereo not drawn),113.6
15,Cc1cccc(OCCNC(=O)CN2CCCC2Cn2cncn2)c1 (stereo not drawn),115.7
16,NCCCn1nc(C(F)(F)F)c2c1CCC2,77.67
17,COCCn1cnc2ccc(NC(=O)CCCn3cccn3)cc2c1=O,181
18,CN(Cc1noc(C2CC2)n1)C1CCN(CC(=O)N2CCOCC2)C1 (stereo not drawn),87.19
19,CCOCCCC(=O)NS(=O)(=O)c1ccc(C)s1,-11.1
20,NC(=O)N1CC(OCc2cccc3ccccc23)C1,-8.487
21,CCS(=O)(=O)N1CC[C@H]2[C@H]1CC(=O)N2Cc1csc(C)n1,96.63
22,Cc1cc(CN(Cc2ccccc2)CC(O)c2cccs2)on1 (stereo not drawn),-11.7
23,CC(C)(C)OC(=O)NC1(c2noc(-c3ccco3)n2)CCC1,-13.08
